# From the supplement of paper PMC12282887
# ± gives the standard deviation of the averaged measurements.
# Legend:
# Assay in all cases: promoter activity interaction Z-score (Lux/OD deviation from empty-vector control); higher = stronger promoter induction by the compound
# [1] = test system: E. coli BW25113 acrABp lux reporter
# In short: (§1)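 Wild-type E. coli BW25113 and three single-gene deletion strains, each carrying a low-copy luxCDABE promoter reporter, were grown at 37°C in 40 µl LB Lennox per well of a 384-well plate. Every compound was applied at four 1:2 dilutions in biological duplicates, and OD600 and luminescence were read every 30 min for 12 h. Integration covered 0–8 h for wild type and 1–9 h for deletion strains, and wells under 10% of the median growth value were removed. Scores are Z-transformed residuals of growth-normalised luminescence fitted against a control.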
# [2] = test system: E. coli BW25113 marRABp lux reporter
# In short: as §1
# [3] = test system: E. coli BW25113 micFp lux reporter
# In short: as §1
# [4] = test system: E. coli BW25113 ompFp lux reporter
# In short: as §1
# [5] = test system: E. coli BW25113 robp lux reporter
# In short: as §1
# [6] = test system: E. coli BW25113 soxSp lux reporter
# In short: as §1
# [7] = test system: E. coli BW25113 tolCp lux reporter
# In short: as §1
# [8] = 13.7 µg/ml, genetic background: wild type
# [9] = 13.7 µg/ml, genetic background: ΔmarA
# [10] = 13.7 µg/ml, genetic background: Δrob
# [11] = 13.7 µg/ml, genetic background: ΔsoxS
# [12] = 27.5 µg/ml, genetic background: wild type
# [13] = 27.5 µg/ml, genetic background: ΔmarA
# [14] = 27.5 µg/ml, genetic background: Δrob
# [15] = 27.5 µg/ml, genetic background: ΔsoxS
# [16] = 54.9 µg/ml, genetic background: wild type
# [17] = 54.9 µg/ml, genetic background: ΔmarA
# [18] = 54.9 µg/ml, genetic background: Δrob
# [19] = 54.9 µg/ml, genetic background: ΔsoxS
# [20] = 109.8 µg/ml, genetic background: wild type
# [21] = 109.8 µg/ml, genetic background: ΔmarA
# [22] = 109.8 µg/ml, genetic background: Δrob
# [23] = 109.8 µg/ml, genetic background: ΔsoxS
# [24] = 24.5 µg/ml, genetic background: wild type
# [25] = 24.5 µg/ml, genetic background: ΔmarA
# [26] = 24.5 µg/ml, genetic background: Δrob
# [27] = 24.5 µg/ml, genetic background: ΔsoxS
# [28] = 49.1 µg/ml, genetic background: wild type
# [29] = 49.1 µg/ml, genetic background: ΔmarA
# [30] = 49.1 µg/ml, genetic background: Δrob
# [31] = 49.1 µg/ml, genetic background: ΔsoxS
# [32] = 98.1 µg/ml, genetic background: wild type
# [33] = 98.1 µg/ml, genetic background: ΔmarA
# [34] = 98.1 µg/ml, genetic background: Δrob
# [35] = 98.1 µg/ml, genetic background: ΔsoxS
# [36] = 196.3 µg/ml, genetic background: wild type
# [37] = 196.3 µg/ml, genetic background: ΔmarA
compound,measurement,setting,value
CNC[C@H](O)c1ccc(O)c(O)c1 [Adrenalin],promoter activity interaction Z-score,[1]; [8],-0.118 ± 0.26
same,promoter activity interaction Z-score,[1]; [9],-0.4 ± 0.56
same,promoter activity interaction Z-score,[1]; [10],0.0418 ± 0.19
same,promoter activity interaction Z-score,[1]; [11],-0.382 ± 0.4
same,promoter activity interaction Z-score,[1]; [12],-0.0931 ± 0.1
same,promoter activity interaction Z-score,[1]; [13],0.531 ± 0.016
same,promoter activity interaction Z-score,[1]; [14],-0.104 ± 0.11
same,promoter activity interaction Z-score,[1]; [15],-0.043 ± 0.052
same,promoter activity interaction Z-score,[1]; [16],-0.373 ± 0.29
same,promoter activity interaction Z-score,[1]; [17],0.688 ± 0.54
same,promoter activity interaction Z-score,[1]; [18],-0.345 ± 0.12
same,promoter activity interaction Z-score,[1]; [19],-0.566 ± 0.013
same,promoter activity interaction Z-score,[1]; [20],-0.472 ± 0.26
same,promoter activity interaction Z-score,[1]; [21],0.342 ± 0.19
same,promoter activity interaction Z-score,[1]; [22],0.0555 ± 0.04
same,promoter activity interaction Z-score,[1]; [23],0.539 ± 0.12
same,promoter activity interaction Z-score,[2]; [8],0.121 ± 0.2
same,promoter activity interaction Z-score,[2]; [9],-0.289 ± 0.22
same,promoter activity interaction Z-score,[2]; [10],-0.0038 ± 0.073
same,promoter activity interaction Z-score,[2]; [11],-0.111 ± 0.21
same,promoter activity interaction Z-score,[2]; [12],0.38 ± 0.26
same,promoter activity interaction Z-score,[2]; [13],0.173 ± 0.6
same,promoter activity interaction Z-score,[2]; [14],0.209 ± 0.28
same,promoter activity interaction Z-score,[2]; [15],0.0712 ± 0.22
same,promoter activity interaction Z-score,[2]; [16],-0.365 ± 0.31
same,promoter activity interaction Z-score,[2]; [17],-0.424 ± 0.13
same,promoter activity interaction Z-score,[2]; [18],-0.339 ± 0.43
same,promoter activity interaction Z-score,[2]; [19],-0.285 ± 0.12
same,promoter activity interaction Z-score,[2]; [20],-0.142 ± 0.4
same,promoter activity interaction Z-score,[2]; [21],-0.43 ± 0.15
same,promoter activity interaction Z-score,[2]; [22],0.0375 ± 0.16
same,promoter activity interaction Z-score,[2]; [23],0.218 ± 0.26
same,promoter activity interaction Z-score,[3]; [8],-0.11 ± 0.0085
same,promoter activity interaction Z-score,[3]; [9],-0.0104 ± 0.018
same,promoter activity interaction Z-score,[3]; [10],0.263 ± 0.12
same,promoter activity interaction Z-score,[3]; [11],-0.351 ± 0.072
same,promoter activity interaction Z-score,[3]; [12],-0.259 ± 0.091
same,promoter activity interaction Z-score,[3]; [13],-0.0735 ± 0.14
same,promoter activity interaction Z-score,[3]; [14],0.173 ± 0.31
same,promoter activity interaction Z-score,[3]; [15],0.192 ± 0.11
same,promoter activity interaction Z-score,[3]; [16],-0.122 ± 0.19
same,promoter activity interaction Z-score,[3]; [17],0.0635 ± 0.093
same,promoter activity interaction Z-score,[3]; [18],0.189 ± 0.21
same,promoter activity interaction Z-score,[3]; [19],-0.508 ± 0.077
same,promoter activity interaction Z-score,[3]; [20],-0.426 ± 0.33
same,promoter activity interaction Z-score,[3]; [21],-0.136 ± 0.074
same,promoter activity interaction Z-score,[3]; [22],0.0853 ± 0.074
same,promoter activity interaction Z-score,[3]; [23],-0.142 ± 0.14
same,promoter activity interaction Z-score,[4]; [8],0.379 ± 0.018
same,promoter activity interaction Z-score,[4]; [9],-0.309 ± 0.22
same,promoter activity interaction Z-score,[4]; [10],-0.171 ± 0.37
same,promoter activity interaction Z-score,[4]; [11],-0.679 ± 0.25
same,promoter activity interaction Z-score,[4]; [12],0.362 ± 0.017
same,promoter activity interaction Z-score,[4]; [13],0.00142 ± 0.52
same,promoter activity interaction Z-score,[4]; [14],-0.0408 ± 0.55
same,promoter activity interaction Z-score,[4]; [15],-0.0291 ± 0.36
same,promoter activity interaction Z-score,[4]; [16],-0.597 ± 0.18
same,promoter activity interaction Z-score,[4]; [17],0.175 ± 0.27
same,promoter activity interaction Z-score,[4]; [18],-1.07 ± 0.55
same,promoter activity interaction Z-score,[4]; [19],-0.961 ± 0.21
same,promoter activity interaction Z-score,[4]; [20],-0.0147 ± 0.25
same,promoter activity interaction Z-score,[4]; [21],-0.377 ± 0.44
same,promoter activity interaction Z-score,[4]; [22],-0.876 ± 1.6
same,promoter activity interaction Z-score,[4]; [23],-0.239 ± 0.22
same,promoter activity interaction Z-score,[5]; [8],-0.189 ± 0.26
same,promoter activity interaction Z-score,[5]; [9],-0.738 ± 0.13
same,promoter activity interaction Z-score,[5]; [10],-0.362 ± 0.49
same,promoter activity interaction Z-score,[5]; [11],-0.567 ± 0.17
same,promoter activity interaction Z-score,[5]; [12],0.83 ± 0.5
same,promoter activity interaction Z-score,[5]; [13],-0.178 ± 0.0036
same,promoter activity interaction Z-score,[5]; [14],-0.489 ± 0.6
same,promoter activity interaction Z-score,[5]; [15],-0.00139 ± 0.12
same,promoter activity interaction Z-score,[5]; [16],-0.414 ± 0.15
same,promoter activity interaction Z-score,[5]; [17],-0.097 ± 0.33
same,promoter activity interaction Z-score,[5]; [18],-0.505 ± 1.8
same,promoter activity interaction Z-score,[5]; [19],-0.645 ± 0.021
same,promoter activity interaction Z-score,[5]; [20],-0.53 ± 0.61
same,promoter activity interaction Z-score,[5]; [21],-0.598 ± 0.62
same,promoter activity interaction Z-score,[5]; [22],-1.48 ± 0.78
same,promoter activity interaction Z-score,[5]; [23],-1.95 ± 0.2
same,promoter activity interaction Z-score,[6]; [8],0.381 ± 0.43
same,promoter activity interaction Z-score,[6]; [9],0.0748 ± 0.12
same,promoter activity interaction Z-score,[6]; [10],0.425 ± 0.29
same,promoter activity interaction Z-score,[6]; [11],-0.181 ± 0.096
same,promoter activity interaction Z-score,[6]; [12],0.23 ± 0.19
same,promoter activity interaction Z-score,[6]; [13],0.131 ± 0.16
same,promoter activity interaction Z-score,[6]; [14],0.208 ± 0.28
same,promoter activity interaction Z-score,[6]; [15],0.264 ± 0.64
same,promoter activity interaction Z-score,[6]; [16],0.0152 ± 0.17
same,promoter activity interaction Z-score,[6]; [17],-0.0453 ± 0.22
same,promoter activity interaction Z-score,[6]; [18],0.121 ± 0.0073
same,promoter activity interaction Z-score,[6]; [19],-0.333 ± 0.19
same,promoter activity interaction Z-score,[6]; [20],-0.143 ± 0.091
same,promoter activity interaction Z-score,[6]; [21],-0.248 ± 0.045
same,promoter activity interaction Z-score,[6]; [22],0.0524 ± 0.1
same,promoter activity interaction Z-score,[6]; [23],0.0254 ± 0.36
same,promoter activity interaction Z-score,[7]; [8],-0.595 ± 0.65
same,promoter activity interaction Z-score,[7]; [9],-0.333 ± 0.39
same,promoter activity interaction Z-score,[7]; [10],0.343 ± 0.15
same,promoter activity interaction Z-score,[7]; [11],-0.571 ± 0.34
same,promoter activity interaction Z-score,[7]; [12],-0.0385 ± 0.61
same,promoter activity interaction Z-score,[7]; [13],-0.394 ± 0.82
same,promoter activity interaction Z-score,[7]; [14],-0.578 ± 0.57
same,promoter activity interaction Z-score,[7]; [15],1.04 ± 1.6
same,promoter activity interaction Z-score,[7]; [16],-0.749 ± 0.67
same,promoter activity interaction Z-score,[7]; [17],0.176 ± 0.046
same,promoter activity interaction Z-score,[7]; [18],-0.0706 ± 0.3
same,promoter activity interaction Z-score,[7]; [19],0.0714 ± 0.89
same,promoter activity interaction Z-score,[7]; [20],-0.414 ± 0.029
same,promoter activity interaction Z-score,[7]; [21],-0.30805 ± 0.0003
same,promoter activity interaction Z-score,[7]; [22],-0.0487 ± 0.27
same,promoter activity interaction Z-score,[7]; [23],-0.39 ± 1.4
C[C@H](CCC(=O)O)[C@H]1CC[C@H]2[C@@H]3CC[C@@H]4C[C@H](O)CC[C@]4(C)[C@H]3C[C@H](O)[C@]12C [Deoxycholic acid],promoter activity interaction Z-score,[1]; [24],-0.00545 ± 0.031
same,promoter activity interaction Z-score,[1]; [25],1.57 ± 0.29
same,promoter activity interaction Z-score,[1]; [26],-0.132 ± 0.14
same,promoter activity interaction Z-score,[1]; [27],-0.386 ± 0.27
same,promoter activity interaction Z-score,[1]; [28],-0.226 ± 0.0089
same,promoter activity interaction Z-score,[1]; [29],0.503 ± 0.52
same,promoter activity interaction Z-score,[1]; [30],-0.0467 ± 0.16
same,promoter activity interaction Z-score,[1]; [31],-0.057 ± 0.47
same,promoter activity interaction Z-score,[1]; [32],0.106 ± 0.28
same,promoter activity interaction Z-score,[1]; [33],1.38 ± 1.5
same,promoter activity interaction Z-score,[1]; [34],-0.154 ± 0.21
same,promoter activity interaction Z-score,[1]; [35],0.252 ± 0.27
same,promoter activity interaction Z-score,[1]; [36],-0.41 ± 0.14
same,promoter activity interaction Z-score,[1]; [37],0.181 ± 0.34
same,promoter activity interaction Z-score,"[1]; 196.3 µg/ml, genetic background: Δrob",-0.162 ± 0.13
same,promoter activity interaction Z-score,"[1]; 196.3 µg/ml, genetic background: ΔsoxS",-0.502 ± 0.59
same,promoter activity interaction Z-score,[2]; [24],-0.31 ± 0.18
same,promoter activity interaction Z-score,[2]; [25],-0.0533 ± 0.055
same,promoter activity interaction Z-score,[2]; [26],-0.148 ± 0.14
same,promoter activity interaction Z-score,[2]; [27],-0.343 ± 0.17
same,promoter activity interaction Z-score,[2]; [28],-0.0619 ± 0.22
same,promoter activity interaction Z-score,[2]; [29],-0.261 ± 0.22
same,promoter activity interaction Z-score,[2]; [30],-0.128 ± 0.13
same,promoter activity interaction Z-score,[2]; [31],-0.203 ± 0.24
same,promoter activity interaction Z-score,[2]; [32],-0.0956 ± 0.065
same,promoter activity interaction Z-score,[2]; [33],-0.111 ± 0.12
same,promoter activity interaction Z-score,[2]; [34],-0.283 ± 0.077
same,promoter activity interaction Z-score,[2]; [35],-0.336 ± 0.16
same,promoter activity interaction Z-score,[2]; [36],-0.225 ± 0.38
same,promoter activity interaction Z-score,[2]; [37],-0.118 ± 0.15
